# Data taken from PubChem BioAssay AID1159580 (chemical genetic matrix, 2015).
# Hit rate of the full screen: of about 5,500 compounds, about 2,000 (36%) were called active. Inconclusive results (about 18%) are left out. The list shows a part of the results. Values without a mark were called inactive. Cut-off read from the data, not from the text of the source: active = normalized growth mostly below about 0.91 (no sharp cut-off); inconclusive = no clear call, values can overlap the other calls; inactive = mostly above about 0.92.
# Assay: chemical genetic growth profiling, strain panel (AID 1159580);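 note: tested at 20 µM; growth read once vehicle control cultures reached saturation at 30 °C; 1 = growth at the plate median or of vehicle wells; lower values mean less growth of the strain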
# Conditions: S. cerevisiae deletion strains, growth OD
structure (smiles),measurement,setting,value
CC(Cc1ccc(O)c(O)c1)C(C)Cc1ccc(O)c(O)c1 (configuration not stated),normalized growth,"locus YAL013W, strain DEP1, stronger effect = lower value",0.625 (active)
same,normalized growth,"locus YBR021W, strain FUR4, stronger effect = lower value",0.952
same,normalized growth,"locus YBR229C, strain ROT2, stronger effect = lower value",0.909 (active)
same,normalized growth,"locus YCL029C, strain bik1, stronger effect = lower value",0.916
same,normalized growth,"locus YDL035C, strain GPR1, stronger effect = lower value",0.774 (active)
same,normalized growth,"locus YDL074C, strain BRE1, stronger effect = lower value",0.48 (active)
same,normalized growth,"locus YDL101C, strain DUN1, stronger effect = lower value",0.522 (active)
same,normalized growth,"locus YDL185W, strain tfp1, stronger effect = lower value",0.995
same,normalized growth,"locus YDL192W, strain arf1, stronger effect = lower value",0.896 (active)
same,normalized growth,"locus YDR101C, strain arx1, stronger effect = lower value",0.939
same,normalized growth,"locus YDR162C, strain NBP2, stronger effect = lower value",0.428 (active)
same,normalized growth,"locus YDR318W, strain mcm21, stronger effect = lower value",0.955
same,normalized growth,"locus YDR388W, stronger effect = lower value",0.895 (active)
same,normalized growth,"locus YDR502C, strain sam2, stronger effect = lower value",0.813 (active)
same,normalized growth,"locus YEL061C, strain CIN8, stronger effect = lower value",0.681 (active)
same,normalized growth,"locus YER110C, stronger effect = lower value",0.988
same,normalized growth,"locus YER155C, strain BEM2, stronger effect = lower value",0.756 (active)
same,normalized growth,"locus YER167W, strain BCK2, stronger effect = lower value",0.957
same,normalized growth,"locus YGL078C, strain dbp3, stronger effect = lower value",0.999
same,normalized growth,"locus YGL086W, strain mad1, stronger effect = lower value",0.909 (active)
same,normalized growth,"locus YGL248W, strain PDE1, stronger effect = lower value",0.814 (active)
same,normalized growth,"locus YGR078C, strain PAC10, stronger effect = lower value",0.818 (active)
same,normalized growth,"locus YGR135W, strain pre9, stronger effect = lower value",0.854 (active)
same,normalized growth,"locus YGR229C, strain SMI1, stronger effect = lower value",0.419 (active)
same,normalized growth,"locus YGR252W, strain gcn5, stronger effect = lower value",0.792
same,normalized growth,"locus YHR030C, strain SLT2, stronger effect = lower value",0.87 (active)
same,normalized growth,"locus YHR079C, strain IRE1 (second series), stronger effect = lower value",0.904 (active)
same,normalized growth,"locus YHR094C, strain hxt1, stronger effect = lower value",1.01
same,normalized growth,"locus YHR129C, strain ARP1, stronger effect = lower value",0.73 (active)
same,normalized growth,"locus YHR200W, strain rpn10, stronger effect = lower value",0.964
same,normalized growth,"locus YIL066C, strain RNR3, stronger effect = lower value",0.61 (active)
same,normalized growth,"locus YIL073C, strain SPO22, stronger effect = lower value",0.499 (active)
same,normalized growth,"locus YIL125W, strain kgd1, stronger effect = lower value",1
same,normalized growth,"locus YIR030C, strain dcg1, stronger effect = lower value",0.903 (active)
same,normalized growth,"locus YJL095W, strain BCK1, stronger effect = lower value",0.113 (active)
same,normalized growth,"locus YJL134W, strain LCB3, stronger effect = lower value",0.909 (active)
same,normalized growth,"locus YJL168C, strain set2, stronger effect = lower value",0.983
same,normalized growth,"locus YJL187C, strain SWE1 (second series), stronger effect = lower value",0.621 (active)
same,normalized growth,"locus YJR043C, strain POL32, stronger effect = lower value",0.425 (active)
same,normalized growth,"locus YKL009W, strain mrt4, stronger effect = lower value",0.993
same,normalized growth,"locus YKL068W, stronger effect = lower value",1.01
same,normalized growth,"locus YKL085W, strain MDH1 (second series), stronger effect = lower value",0.992
same,normalized growth,"locus YKL085W, strain MDH1, stronger effect = lower value",0.992
same,normalized growth,"locus YKR001C, strain vps1, stronger effect = lower value",0.882 (active)
same,normalized growth,"locus YLR039C, strain RIC1, stronger effect = lower value",0.293 (active)
same,normalized growth,"locus YLR058C, strain SHM2, stronger effect = lower value",0.643 (active)
same,normalized growth,"locus YLR102C, strain apc9, stronger effect = lower value",1.01
same,normalized growth,"locus YLR262C, strain YPT6, stronger effect = lower value",0.616
same,normalized growth,"locus YLR268W, strain sec22, stronger effect = lower value",0.853 (active)
same,normalized growth,"locus YLR330W, strain CHS5, stronger effect = lower value",0.82 (active)
same,normalized growth,"locus YLR342W, strain FKS1 (second series), stronger effect = lower value",0.645 (active)
same,normalized growth,"locus YLR371W, strain rom2, stronger effect = lower value",0.919
same,normalized growth,"locus YLR418C, strain cdc73, stronger effect = lower value",0.673 (active)
same,normalized growth,"locus YML016C, strain PPZ1, stronger effect = lower value",0.746 (active)
same,normalized growth,"locus YML032C, strain rad52, stronger effect = lower value",0.927
same,normalized growth,"locus YML124C, strain tub3, stronger effect = lower value",0.979
same,normalized growth,"locus YMR078C, strain ctf18, stronger effect = lower value",0.973
same,normalized growth,"locus YMR223W, strain ubp8, stronger effect = lower value",0.91
same,normalized growth,"locus YMR263W, strain SAP30, stronger effect = lower value",0.455 (active)
same,normalized growth,"locus YMR307W, strain GAS1, stronger effect = lower value",0.691
same,normalized growth,"locus YNL067W, strain RPL9B, stronger effect = lower value",0.726 (active)
same,normalized growth,"locus YNL128W, strain TEP1, stronger effect = lower value",0.816 (active)
same,normalized growth,"locus YNL233W, strain BNI4, stronger effect = lower value",0.849 (active)
same,normalized growth,"locus YNL250W, strain rad50, stronger effect = lower value",1.03
same,normalized growth,"locus YNL271C, strain bni1, stronger effect = lower value",0.997
same,normalized growth,"locus YNL298W, strain CLA4, stronger effect = lower value",0.981
same,normalized growth,"locus YNL307C, strain MCK1, stronger effect = lower value",0.899 (active)
same,normalized growth,"locus YNL322C, strain KRE1, stronger effect = lower value",0.522 (active)
same,normalized growth,"locus YNR052C, strain pop2, stronger effect = lower value",0.927
same,normalized growth,"locus YOL012C, strain htz1",0.299
same,normalized growth,"locus YOL147C, strain pex11, stronger effect = lower value",0.936
same,normalized growth,"locus YOR061W, strain CKA2, stronger effect = lower value",0.871 (active)
same,normalized growth,"locus YOR069W, strain VPS5, stronger effect = lower value",0.858 (active)
same,normalized growth,"locus YOR136W, strain idh2, stronger effect = lower value",1.01
same,normalized growth,"locus YOR144C, strain elg1, stronger effect = lower value",0.95
same,normalized growth,"locus YOR184W, strain ser1, stronger effect = lower value",0.784 (active)
same,normalized growth,"locus YOR316C, strain cot1, stronger effect = lower value",0.999
same,normalized growth,"locus YPR119W, strain clb2, stronger effect = lower value",1.01
same,normalized growth,"locus YPR141C, strain kar3, stronger effect = lower value",1.01
same,normalized growth,"locus YPR163C, strain tif3, stronger effect = lower value",0.982
same,normalized growth,"locus YPR167C, strain met16, stronger effect = lower value",0.952
same,normalized growth,"strain wtn01, stronger effect = lower value",0.892 (active)
